The nature of assay [1]: qHTS assay for small molecule agonists of the antioxidant response element (ARE) signaling pathway measured by Nrf2-dependant transcriptional activity (AID 720636; active means well fitted curve in the direction sought with a large enough effect in the repeat runs; an effect the other way counts as inactive or inconclusive). Summed up: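 Nrf2-dependent transcription read as ONE-Glo luciferase signal from ARE-luc HepG2 reporter cells after 16 hr compound treatment at 37 C, 5% CO2, in assay medium with 1% dialyzed FBS.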
A general note: Quantitative high-throughput screening tests each substance at several concentrations.

The target in assay [2] is Cytochrome P450 3A4 (Homo sapiens) (UniProt P08684). Description: qHTS Assay for Inhibitors and Substrates of Cytochrome P450 3A4 (AID 884). Further: nearly all actives have a fitted effect of over 50% in size. In outline:
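Luminescent readout of luciferin produced by CYP3A4 (20 nM) dealkylation of Luciferin-PPXE, 25 uM (its KM). NADPH-driven reaction ran 60 min at RT after 10 min compound preincubation; data scaled to 57 uM ketoconazole as 100% inhibition.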

A short description of assay [3]: MultiTox-Fluor Cytotoxicity Assay - LYMP1-001 - Live Cells (AID 947).
The nature of assay [4]: Cell Viability - LYMP2-013 (AID 970). Further: nearly all actives have a fitted effect of over 55% in size. Summed up:
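In complete culture medium, human lymphoblastoid cells were dosed for 24 hr at 37 C, with tetraoctylammonium bromide (6.4pM to 92 uM) as positive control. Viability reflects luciferase-based ATP signal; AC50 derived from concentration-response curves.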

Assay [5] in a line: Cell Viability - LYMP2-002 (AID 977).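 Further: compound exposure lasted 24 h at 37 °C.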 In outline: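 Human lymphoblastoid cells (2500/well) in complete medium were preincubated 5 hr at 37 C, then exposed to compounds for 24 hr at 37 C. Intracellular ATP was read by CellTiter-Glo luminescence; AC50 came from Hill-equation concentration-response fits.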
Assay [6] can be described thus: Cell Viability - LYMP2-006 (AID 978). Further: nearly all actives have a fitted effect of over 60% in size. Summed up: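 qHTS, 1536-well; 2500 cells/well, 5 hr 37 C; cpd 24 hr 37 C; CellTiter-Glo 30 min RT; luminescence. Tetraoctylammonium bromide pos. ctrl. AC50 via Hill eqn.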
Assay [7] can be described thus: Cell Viability - LYMP2-014 (AID 983). Further: nearly all actives have a fitted effect of over 50% in size. Summed up: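 Quantitative HTS in lymphoblastoid cells: 24 hr compound exposure, then CellTiter-Glo ATP luminescence. Positive control was tetraoctylammonium bromide, 6.4pM to 92 uM.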

Several values for one entry are separate records, joined by “and”; a condition that tells them apart may be missing. Equal values may be shown once. Inconclusive results are not listed. The source holds several records for some structures; these can differ, active in one and inactive in another. Activity calls are given as the source filed them. Unless noted, the call rests on the fitted dose curve; in most records, active means well fitted curve in the direction sought with a large enough effect; inconclusive means small, poorly fitted or top-dose-only effect, or another doubt; inactive means no such curve, though single readings can be large; an effect the other way counts as inactive or inconclusive.
Potency means the concentration at half of the fitted maximal effect.

Cytochrome P450 3A4 (Homo sapiens), sequence (P08684 whole entry, looked up): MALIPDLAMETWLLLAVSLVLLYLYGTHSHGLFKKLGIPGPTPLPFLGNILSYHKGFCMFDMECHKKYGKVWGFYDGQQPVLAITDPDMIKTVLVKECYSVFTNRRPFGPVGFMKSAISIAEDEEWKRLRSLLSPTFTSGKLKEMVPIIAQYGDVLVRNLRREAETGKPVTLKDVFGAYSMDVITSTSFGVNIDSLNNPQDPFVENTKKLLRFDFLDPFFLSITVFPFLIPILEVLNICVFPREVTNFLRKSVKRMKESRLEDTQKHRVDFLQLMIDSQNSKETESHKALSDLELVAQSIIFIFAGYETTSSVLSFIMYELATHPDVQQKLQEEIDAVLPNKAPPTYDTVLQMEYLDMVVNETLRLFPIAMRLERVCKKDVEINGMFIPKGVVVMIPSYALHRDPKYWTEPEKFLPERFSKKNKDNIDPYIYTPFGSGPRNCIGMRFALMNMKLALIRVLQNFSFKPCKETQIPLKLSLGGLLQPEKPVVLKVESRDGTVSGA

With `Cc1ccc(O)cc1C`, the Potency result in assay [1] is “inactive”.
As to `OC(c1ccc(Cl)cc1)(c1ccc(Cl)cc1)C(Cl)(Cl)Cl`, the Potency result in assay [2], in assay [3], in assay [4], in assay [5], in assay [6] and in assay [7] was “inactive” each time. Moreover, the Potency entry in assay [1] is “inactive”.
With `[CH3][Hg][Cl]`, in assay [2], the Potency result was “inactive”. In addition, the Potency in assay [3] is 39.8 µM (active); in assay [4], 3.98 µM (active); in assay [5], 7.94 µM (active); in assay [6] it was 5.01 µM (active); in assay [7] it was 3.98 µM (active).
Take `c1ccc2cc3c(cc2c1)-c1cccc2cccc-3c12`: the Potency result in assay [2], in assay [3], in assay [4], in assay [5], in assay [6] and in assay [7] was “inactive” in each case. In assay [1], the Potency was 9.44 µM (active) and 8.63 µM (active).
As to `Oc1c(Br)c(Br)c(Br)c(Br)c1Br`, the Potency result in assay [2], in assay [3], in assay [4], in assay [5], in assay [6] and in assay [7] was “inactive” each time. Also, in assay [1], the Potency entry was “inactive”.
On to `[Cd+2].[Cl-].[Cl-]`, for which, in assay [1], the Potency is 841 nM (active).
As to `C[C@@H]1CC[C@@]2(OC1)O[C@H]1[C@@H](O)[C@H]3[C@@H]4CC[C@H]5C[C@@H](O[C@@H]6O[C@H](CO)[C@H](O[C@@H]7O[C@H](CO)[C@@H](O)[C@H](O[C@@H]8OC[C@@H](O)[C@H](O)[C@H]8O)[C@H]7O[C@@H]7O[C@H](CO)[C@@H](O)[C@H](O[C@@H]8O[C@H](CO)[C@@H](O)[C@H](O)[C@H]8O)[C@H]7O)[C@H](O)[C@H]6O)[C@H](O)C[C@]5(C)[C@H]4CC[C@]3(C)[C@H]1[C@@H]2C`, the Potency entry in assay [2] and in assay [1] was “inactive” each time. The Potency in assay [3] was 12.6 µM (active); in assay [4] it was 20 µM (active); in assay [5], 25.1 µM (active); in assay [6], 20 µM (active); in assay [7], 25.1 µM (active).
In the case of `N#CC(Cl)Cl`, the Potency entry in assay [3] was “inactive”. Moreover, the Potency is 20 µM (active) in assay [4], 12.6 µM (active) in assay [5], 12.6 µM (active) in assay [6] and 50.1 µM (active) in assay [7].
With `C(=NC1CCCCC1)=NC1CCCCC1`, the Potency entry in assay [2], in assay [3] and in assay [1] was “inactive” throughout.
Consider `COP(=O)(OC)O/C(=C\Cl)c1cc(Cl)c(Cl)cc1Cl`, for which the Potency entry in assay [2], in assay [3], in assay [5] and in assay [6] was “inactive” each time.
With `FC(F)(F)c1ccc(Cl)cc1`, the Potency entry in assay [2], in assay [3], in assay [4], in assay [5], in assay [6] and in assay [7] was “inactive” in each case. Also, in assay [1], the Potency entry is “inactive”.
Consider `O=[N+]([O-])c1ccccc1Cl`, for which the Potency entry in assay [1] is “inactive”.
For `ClC1=C(Cl)C2(Cl)C3C(Cl)C(Cl)CC3C1(Cl)C2(Cl)Cl` (centres undefined), in assay [2], the Potency is 15.8 µM (active). Further, the Potency result in assay [4] and in assay [7] was “inactive” each time.
As for `N#CSCSC#N`, the Potency result in assay [2] and in assay [1] was “inactive” in each case. Further, the Potency in assay [3] was 39.8 µM (active); in assay [4], 6.31 µM (active); in assay [5], 10 µM (active); in assay [6], 12.6 µM (active); in assay [7], 7.94 µM (active).
As to `O=[N+]([O-])c1cc(C(F)(F)F)cc([N+](=O)[O-])c1Cl`, the Potency entry in assay [2], in assay [3] and in assay [1] was “inactive” in each case. Moreover, the Potency in assay [4] is 39.8 µM (active); in assay [5] it was 31.6 µM (active); in assay [7] it was 50.1 µM (active).
In the case of `O=C1C2(Cl)C3(Cl)C4(Cl)C(Cl)(Cl)C5(Cl)C3(Cl)C1(Cl)C5(Cl)C24Cl` (centres undefined), the Potency was 10 µM (active) and 15.8 µM (active) in assay [2]; 39.8 µM (active) and 50.1 µM (active) in assay [3]; 39.8 µM (active) and inactive in assay [6]. Moreover, the Potency result in assay [1] is “inactive”.
`C#CCO`: the Potency entry in assay [2], in assay [3], in assay [4], in assay [5], in assay [6] and in assay [7] was “inactive” in each case. Further, the Potency entry in assay [1] was “inactive”.
On to `O=C(CCl)c1ccccc1`, for which the Potency entry in assay [2] and in assay [1] was “inactive” throughout. Further, the Potency in assay [4] is 15.8 µM (active); in assay [5], 12.6 µM (active); in assay [6] it was 12.6 µM (active); in assay [7], 12.6 µM (active).
